D2 ag-1 – activates the human D2 dopamine receptor | AID 485358 | activation, % at 2 µM | 340,000 compounds, 0.53% hits | P14416 | HEK293 T-REx D2 cells, calcium flux agonist mode;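 active = activation over 3 SD above normal in the single-dose calcium agonist read, cut at about 30% in these data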
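Agonism is scored from calcium flux in a force-coupled, inducible HEK293 cell line expressing D2, read kinetically for 180 s after compound addition against dopamine controls.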
D2 antagonist – antagonists of human D2 dopamine receptor; P14416; inhibition, % at 10 µM; HEK293 TREx D2 cells, calcium flux, dopamine EC80; 340,000 compounds, 2% hits; in the data active = inhibition above about 30%; inactive = below that, where a call was filed
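Calcium mobilization kinetics were recorded at 1 s intervals in tetracycline-induced HEK293 T-REx D2 cells, first for 180 s after compound addition and then 180 s after EC80 dopamine.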
Apoferritin bind – candidate novel general anesthetic via apoferritin binding; Potency, µM (highest dose often 77.5 µM), usual class: inhibitors; AID 485281; 350,000 compounds, 0.074% hits; apoferritin/1-aminoanthracene competitive binding, fluorescence; active = well fitted inhibition curve with a large enough effect; inconclusive = small, poorly fitted or top-dose-only effect; inactive = no such curve, though single readings can be large or run the other way; note: nearly all actives have a fitted effect of over 20% in size
Target sequence (P02791 2-175 limits assumed): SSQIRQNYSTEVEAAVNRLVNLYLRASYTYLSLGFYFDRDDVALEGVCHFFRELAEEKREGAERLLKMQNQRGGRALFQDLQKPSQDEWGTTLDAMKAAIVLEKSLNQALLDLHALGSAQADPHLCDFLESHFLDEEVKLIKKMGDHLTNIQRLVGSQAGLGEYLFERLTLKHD
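Probe: 1-aminoanthracene (50% saturated, PBS). Protein: horse-spleen apoferritin, 10 uM. Incubation: 10 min, room temperature. Detection: 380 nm excitation, 535 nm emission. Analysis: normalized response, four-parameter Hill.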
D2 PAM-1 – potentiates the human D2 dopamine receptor allosterically; P14416; DiscoveRx D2 beta-arrestin cells, luminescence, 90 min; 100% = 57 uM dopamine signal; potentiation, % (test concentration not listed); 360,000 compounds, 0.23% hits; in the data active = potentiation above about 50%; inconclusive = mostly about 30% to 49%
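D2 cells co-treated with compound plus 50 nM dopamine (EC20) for 90 min at 37 deg C to detect potentiation. Beta-arrestin recruitment was read as enzyme-fragment luminescence after 1 h at ambient temperature. Full response was set by 57 uM dopamine.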
D2 ag-2 – human D2 receptor agonism in beta-arrestin assay. DiscoveRx PathHunter D2 beta-arrestin, luminescence, 90 min; 100% = 57 uM dopamine signal. activation, % (concentration not given with the values). 360,000 compounds, 0.084% hits. AID 624465; in the data active = activation above about 40%; inconclusive = between about 15% and that limit
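DiscoveRx PathHunter D2 beta-arrestin cells (2,100/well) attached overnight, then compound-stimulated 90 min at 37 C in HBSS/10 mM HEPES/0.1% Tween-20 buffer; beta-galactosidase complementation read by luminescence after 1 h at ambient temperature. Dopamine 57 uM final (EC100) as control.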
D2 PAM-2 – positively modulates the human D2 dopamine receptor allosterically; AID 485347; 340,000 compounds, 0.34% hits; HEK293 T-REx D2, calcium flux, EC20 dopamine potentiation; P14416; potentiation, % at 10 µM;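 active = potentiation over 3 SD above the plate norm, cut at about 30% in these data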
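Cells plated with tetracycline inducer and held overnight at 30 C; calcium dye loaded 30–90 min at room temperature; baseline taken, compound added and read 180 s; EC20 dopamine then added and read 180 s.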
Of the large screens only hits and unclear results are named; the others gave an inactive call. This is a sample that favours compounds with a hit; in the whole collection about 2.5% have one here.

O=C(Nc1cccc2c1CCCC2)c1cc([N+](=O)[O-])cc([N+](=O)[O-])c1	D2 PAM-1 62
CCOC(=O)c1sc(C)c2c(=O)n(Cc3ccc(Cl)cc3)c(C)nc12	D2 antagonist 38, Apoferritin bind inconclusive
COc1cc(C(C[N+](=O)[O-])c2c(N)n(C)c(=O)n(C)c2=O)ccc1O (configuration not stated)	none
COc1ccc2c(c1)CCc1c-2n[nH]c1C(=O)O	D2 antagonist 31
O=C(c1ccccc1)N1CCCCC(Cl)C1=O (configuration not stated)	D2 antagonist 31.1, Apoferritin bind inconclusive
CC(=O)NCCCC(=O)NNC1CC(=O)N(c2cccc(Cl)c2)C1=O (configuration not stated)	D2 antagonist 37.1
CNCc1c(OCc2ccccc2)ccc2ccccc12	D2 antagonist 79
Cc1ccc(CC2C(=O)N(c3ccc(C)cc3)C(=O)C2C)cc1 (configuration not stated)	none (no result: D2 PAM-2)
O=C(c1cnn2ccccc12)N1CCCc2ccccc21	none
CC(C)c1ccccc1OCC(=O)N1CCCCCCC1	Apoferritin bind inconclusive
NC(N)=NCc1cccc(I)c1	D2 antagonist 34 (no result: Apoferritin bind)
CCOC(=O)/C(C(=Nc1ccccc1)Nc1ccccc1)=C(\C)O	none
N#CCCN1CCN(S(=O)(=O)c2cc(Cl)ccc2Cl)CC1	D2 PAM-2 37.2
COC(=O)COc1ccc2c(-c3cccc([N+](=O)[O-])c3)cc(=O)oc2c1	D2 antagonist 49.5, Apoferritin bind inconclusive
OC(COc1ccccc1)CN1CCN(Cc2ccc3c(c2)OCO3)CC1 (configuration not stated)	D2 antagonist 36
CCSc1nc2c([nH]c3ccccc32)c(=O)n1-c1ccc(F)cc1	none (no result: D2 antagonist, D2 PAM-1, D2 ag-2)
O=C(NC1CCN(Cc2ccccc2)CC1)c1cccc(OC(F)F)c1	D2 antagonist 81
COc1ccc(C2(c3ccc(OC)cc3)NC(=O)N(CC(=O)NCC(C)c3ccccc3)C2=O)cc1 (configuration not stated)	D2 antagonist 67.8 (no result: Apoferritin bind)
OCCSc1ncnc2c1oc1ccccc12	none
CCCCC1(c2ccc(F)cc2)NC(=O)N(CC(=O)Nc2ccc(N3CCOCC3)cc2)C1=O (configuration not stated)	none (no result: D2 ag-1, D2 antagonist, Apoferritin bind, D2 PAM-2)
O=C(O)c1ccc(CSc2nnnn2-c2ccc(F)cc2)cc1	none
COc1ccc(CCNC(=O)Cc2ccc(OCc3ccccc3)c(OC)c2[N+](=O)[O-])cc1OCc1ccccc1	Apoferritin bind 35.5µM
O=C(CSCc1ccc(Cl)cc1)NN=C1CCCC1	Apoferritin bind inconclusive
CC(Sc1nnc(-c2cc3ccccc3o2)n1-c1ccccc1)C(=O)O (configuration not stated)	D2 antagonist 45.0
O=[N+]([O-])c1nn(-c2ccc3c(c2)OCCO3)n(O)c1=NCCC1=CCCCC1	Apoferritin bind inconclusive, D2 PAM-1 147, D2 ag-2 inconclusive
Cc1cc(C=C2C(=O)c3ccccc3C2=O)c(C)n1-c1ccc(Cl)cc1	D2 antagonist 33
CCOc1cc(CNCCc2ccc(S(N)(=O)=O)cc2)cc(Cl)c1OCc1ccccc1	none
CCc1ccc(CNc2ncnc3c2nc2n3CCCC2)cc1	none (no result: D2 antagonist, D2 PAM-1, D2 ag-2)
O=[N+]([O-])c1ccccc1-c1ccc(CN2CCN(c3ccccc3)CC2)o1	D2 antagonist 52, D2 ag-2 inconclusive
Cc1ccc(CNc2ncc(-c3ccc4c(c3)OCO4)n2C)cc1	Apoferritin bind inconclusive (no result: D2 ag-1, D2 antagonist, D2 PAM-2)
COc1ccc(S(=O)(=O)N2CCN(C(=O)COc3ccccc3)CC2)cc1	none
COc1ccc(S(=O)(=O)N2CCCCCC2)cc1C(=O)N(C)Cc1ccc(Cl)cc1Cl	D2 antagonist 46.9 (no result: Apoferritin bind)
COc1ccc(/C(N)=N/OC(=O)c2cccs2)cc1	none
CCOc1ccc(N2C(=O)c3ccccc3C2=O)cc1	none
Cc1cccc(C(=O)O/N=C(\N)c2ccc(Br)cc2)c1	D2 PAM-1 138, D2 ag-2 inconclusive
Cc1cc(-n2c(C)cc(C(=O)COc3ccc(F)c(F)c3)c2C)no1	D2 antagonist 30 (no result: Apoferritin bind)
O=[N+]([O-])c1nn(-c2ccccc2)n(O)c1=NC1CCN(Cc2ccccc2)CC1	none (no result: D2 ag-1, D2 antagonist, D2 PAM-2)
CC(C)C(NC(=O)c1ccco1)C(=O)NCC(c1ccco1)N(C)C (configuration not stated)	D2 PAM-2 33.3
COc1ccc(CCNC(=O)c2noc3c2CCCC3)cc1OC	D2 antagonist 42
Cc1ccc(C(=O)O/N=C(\N)c2ccc(Br)cc2)cc1C	D2 PAM-1 inconclusive
Cc1ccc(S(=O)(=O)N2CCOCC2)cc1C(=O)N1CCOCC1	none (no result: D2 ag-1, D2 antagonist)

Compound activity deposited in PubChem BioAssay by National Center for Advancing Translational Sciences (NCATS).
